# From PubChem BioAssay (Tox21)
# Records with an inconclusive call do not appear. Values without a mark were called inactive. Active and inactive are the calls of the source. Unless noted, calls follow the shape of the dose curve; as a rule, active = well fitted curve in the direction sought with a large enough effect in the repeat runs; inconclusive = weak or mixed curves; inactive = no such curve, though single readings can be large; an effect the other way counts as inactive or inconclusive.
# Target: Androgen receptor (Homo sapiens) (UniProt P10275)
# Sequence (P10275 whole entry, looked up): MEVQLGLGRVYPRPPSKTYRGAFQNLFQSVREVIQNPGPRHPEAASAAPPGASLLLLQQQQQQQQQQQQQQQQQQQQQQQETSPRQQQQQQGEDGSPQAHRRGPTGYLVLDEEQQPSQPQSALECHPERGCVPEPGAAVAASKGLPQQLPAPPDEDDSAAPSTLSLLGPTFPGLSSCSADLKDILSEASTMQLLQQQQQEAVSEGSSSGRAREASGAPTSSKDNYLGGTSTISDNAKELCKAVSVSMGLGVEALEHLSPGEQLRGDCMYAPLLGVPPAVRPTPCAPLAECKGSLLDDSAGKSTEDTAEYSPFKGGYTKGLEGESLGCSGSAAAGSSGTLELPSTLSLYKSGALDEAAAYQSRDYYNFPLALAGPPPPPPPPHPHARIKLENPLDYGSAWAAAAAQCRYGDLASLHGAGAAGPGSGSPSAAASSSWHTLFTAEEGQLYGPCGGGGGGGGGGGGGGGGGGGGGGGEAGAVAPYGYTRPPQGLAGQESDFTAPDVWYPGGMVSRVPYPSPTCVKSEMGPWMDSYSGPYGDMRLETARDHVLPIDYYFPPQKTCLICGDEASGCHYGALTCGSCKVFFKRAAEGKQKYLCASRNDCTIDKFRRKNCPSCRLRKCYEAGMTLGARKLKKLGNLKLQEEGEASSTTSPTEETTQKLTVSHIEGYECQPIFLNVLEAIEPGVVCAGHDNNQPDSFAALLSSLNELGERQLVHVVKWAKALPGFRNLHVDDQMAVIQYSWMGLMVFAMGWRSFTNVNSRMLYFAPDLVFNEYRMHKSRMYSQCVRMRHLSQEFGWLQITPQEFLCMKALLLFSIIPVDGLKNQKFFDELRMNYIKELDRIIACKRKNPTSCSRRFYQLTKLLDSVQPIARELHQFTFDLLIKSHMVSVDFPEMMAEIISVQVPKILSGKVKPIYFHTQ
# Test: qHTS assay to identify small molecule antagonists of the androgen receptor (AR) signaling pathway using the MDA cell line in the presence of 0.5 nM R1881 (AID 1259243); also: nearly all actives have a fitted effect of over 50% in size; also: potency is read from the fitted curve at half-maximal effect
# Conditions: MDA-kb2 MMTV-luciferase, R1881 0.5 nM, 16 h; series mostly up to 92.4 µM; activity, negative = inhibition: at the top concentration
# Procedure, shortened: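 Stably transfected MDA-kb2 cells express luciferase from an MMTV promoter bearing both AR and GR response elements. Compounds plus 0.5 nM R1881 (final) were incubated 16 hr at 37C without CO2, then luminescence measured.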
# % is scaled to controls: 0 for no effect and ±100 for the full control effect.
Structure (SMILES),"activity, negative = inhibition",Potency
CC(O)C(CO)C(C)O (stereo not given),5.7%,–
CCCCCCCCCCCCCCCCN(C)C,15.5% [at 8.39 µM],–
C/C(Cl)=C/CCl,-3.83%,–
CC12CCCC=C1C(=O)OC2=O (stereo not given),0.413%,–
COc1cc(OC)cc(OC)c1,1.31% [at 42.5 µM],–
CC(C)(C)NCC(O)COc1cccc2c1CCC(=O)N2 (stereo not given),5.8% [at 42.5 µM],–
O=C(c1ccccc1)c1cccc(O)c1,–,27.7 µM (active)

# Target: Estrogen receptor (Homo sapiens) (UniProt P03372)
# Sequence (P03372 whole entry, looked up): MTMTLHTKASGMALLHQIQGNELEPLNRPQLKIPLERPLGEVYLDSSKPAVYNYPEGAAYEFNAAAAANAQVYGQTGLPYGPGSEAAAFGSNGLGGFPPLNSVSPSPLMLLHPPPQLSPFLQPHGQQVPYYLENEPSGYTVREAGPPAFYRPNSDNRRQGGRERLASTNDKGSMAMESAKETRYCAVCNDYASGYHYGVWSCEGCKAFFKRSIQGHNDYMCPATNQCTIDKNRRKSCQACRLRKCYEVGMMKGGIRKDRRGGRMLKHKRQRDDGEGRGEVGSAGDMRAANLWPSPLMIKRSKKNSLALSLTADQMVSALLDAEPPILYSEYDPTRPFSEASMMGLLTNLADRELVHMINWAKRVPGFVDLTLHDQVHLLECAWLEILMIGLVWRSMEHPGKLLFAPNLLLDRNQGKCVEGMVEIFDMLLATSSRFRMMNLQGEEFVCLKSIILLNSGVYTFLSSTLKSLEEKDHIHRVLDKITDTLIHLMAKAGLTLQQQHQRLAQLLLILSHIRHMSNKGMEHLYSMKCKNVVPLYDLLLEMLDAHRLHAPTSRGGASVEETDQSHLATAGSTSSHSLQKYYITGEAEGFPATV
# Test: qHTS assay to identify small molecule antagonists of the estrogen receptor alpha (ER-alpha) signaling pathway using the BG1 cell line in the presence of 0.1 nM 17-beta-estradiol (AID 1259244); also: nearly all actives have a fitted effect of over 50% in size
# Conditions: VM7Luc4E2 (BG1) ERE-luciferase, antagonist mode, 0.1 nM E2, 22 h; series mostly up to 92.4 µM; activity change, negative = inhibition: at the top concentration
# Procedure, shortened: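 Antagonist mode: compounds in DMSO are pinned onto VM7Luc4E2 reporter cells, 0.1 nM final 17beta-estradiol is added, and after 22 h at 37C luciferase luminescence is measured with ONE-Glo.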
row,Structure (SMILES),"activity change, negative = inhibition"
1,CC(O)C(CO)C(C)O (stereo not given),4.07%
2,Cc1cc(O)c(Cl)cc1C,0.829%
3,CCCCCCCCCCCCCCCCN(C)C,15.1% [at 8.39 µM]
4,C/C(Cl)=C/CCl,0%
5,C=CC(C)(CCC=C(C)C)OC(=O)C(C)C (stereo not given),3.18%
6,CN(C)CCc1c[nH]c2ccc(C[C@H]3COC(=O)N3)cc12,-0.403% [at 42.5 µM]
7,O=C(c1ccccc1)c1cccc(O)c1,4.08%
8,Cc1ccccc1OCC(=O)O,1.98%
9,O=C(O)Cc1c(Cl)ccc(Cl)c1Cl,5.99%
10,CC(C)(C)c1ccc(C(=O)CCCCl)cc1,47.7% [at 42.5 µM]
11,NNC(=O)CCCCC(=O)NN,-7.96%
12,CCCCCCC(O)CO (stereo not given),2.49%

# Test system: not listed separately
# Test: qHTS assay to identify small molecule phospholipidosis (PLD) inducers (AID 1259344; active = well fitted curve in the direction sought with a large enough effect; an effect the other way counts as inactive or inconclusive; also: potency is read from the fitted curve at half-maximal effect)
# Conditions: HepG2 phospholipidosis, LipidTOX Red imaging, 24 h; series mostly up to 38.3 µM; PLD induction: at the top concentration
# Procedure, shortened: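 Read-out is LipidTOX Red fluorescence (ex 595/em 615) imaged in HepG2 cells after 24 h compound exposure at 37 C, with Hoechst nuclear counterstain (ex 352/em 461) allowing per-cell normalisation.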
Structure (SMILES),PLD induction,Potency
COC(=O)C(c1ccccc1Cl)N1CCc2sccc2C1 (stereo not given),3.14%,–
COc1cc(OC)cc(OC)c1,1.73%,–
CC(=O)SC[C@@H](C)C(=O)N1CCC[C@H]1C(=O)N[C@@H](Cc1ccccc1)C(=O)O,–,3.55 µM (active)
CN(C)CCc1c[nH]c2ccc(C[C@H]3COC(=O)N3)cc12,-0.945%,–
CC(C)(C)C(=O)NCCCC(=O)O,0.0172%,–
CC(C)(C)NCC(O)COc1cccc2c1CCC(=O)N2 (stereo not given),1.6% [at 15.5 µM],–
CN(C)CCC[C@@]1(c2ccc(F)cc2)OCc2cc(C#N)ccc21,2.47%,–

# Test system: not listed separately
# Test: qHTS assay to identify small molecule HDAC inhibitors (AID 1259364);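 also: wild-type HCT-116 cells with endogenous class I/II HDAC activity; top concentration of the series differs between compounds; nearly all actives have a fitted effect of over 45% in size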
# Conditions: HCT-116 HDAC-Glo I/II luminescence, 2 h; series mostly up to 92.4 µM; activity change, negative = inhibition: at the top concentration
# Procedure, shortened: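 Cells (HCT-116, wild type) are seeded at 1,500 per well, incubated overnight, treated with compound in DMSO for 2 hr, then developed with HDAC-Glo I/II reagent for 30 min at room temperature.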
row,Structure (SMILES),"activity change, negative = inhibition"
1,CC(O)C(CO)C(C)O (stereo not given),2.08%
2,Cc1cc(O)c(Cl)cc1C,-5.9%
3,CCCCCCCCCCCCCCCCN(C)C,2.04% [at 8.39 µM]
4,Cc1ccc2ccccc2n1,-8.92%
5,CCCCC(CC)COC(=O)CC#N (stereo not given),-2.07%
6,CCCCCCCCCCCBr,-0.0694% [at 42.5 µM]
7,COC(=O)C(c1ccccc1Cl)N1CCc2sccc2C1 (stereo not given),11.2% [at 42.5 µM]
8,C=CCN(CC=C)CC=C,3.44%
9,C/C(Cl)=C/CCl,0.047%
10,CCCCC(O)/C=C(C)/C=C/C=C/C(=O)N1CCCC1=O (stereo not given),3.32% [at 42.5 µM]
11,CCOCCOCCOC(C)=O,0.33%
12,CCCc1ccc(O)c(OC)c1,3.01%
13,CCCCCCC(=O)c1ccccc1,-21.7%
14,CN(C)CCc1c[nH]c2ccc(C[C@H]3COC(=O)N3)cc12,-3.94% [at 42.5 µM]
15,CC(C)(C)C(=O)NCCCC(=O)O,-1.35% [at 42.5 µM]
16,CC(C)(C)NCC(O)COc1cccc2c1CCC(=O)N2 (stereo not given),-8.32% [at 42.5 µM]
17,CCNC(=O)C(C)OC(=O)Nc1ccccc1 (stereo not given),-0.682%
18,Cc1ccccc1OCC(=O)O,-7.96%
19,Nc1nc(Cl)cc(Cl)n1,-17.7%
20,O=C(O)Cc1c(Cl)ccc(Cl)c1Cl,0.0036%
21,CCCCCC(=O)CC,5.46%
22,CC(C)(Sc1cc(C(C)(C)C)c(O)c(C(C)(C)C)c1)Sc1cc(C(C)(C)C)c(O)c(C(C)(C)C)c1,-4.43% [at 42.5 µM]
23,COc1cc(S(N)(=O)=O)cc(C(=O)O)c1OC,0.418% [at 42.5 µM]
24,C=CCCCCCCCCCCCCCC,0.0889% [at 19 µM]
25,CN(C)CCC[C@@]1(c2ccc(F)cc2)OCc2cc(C#N)ccc21,4.35% [at 42.5 µM]
26,O=c1c(O)c(O)c1=O,6.27%
27,NNC(=O)CCCCC(=O)NN,6.59%
28,Cc1ccc(O)c(C(=O)c2ccccc2)c1,-1.8%
29,CCCCCCC(O)CO (stereo not given),-0.235%
